Test results from PubChem BioAssay AID1159580 (chemical genetic matrix, 2015).
The campaign covered roughly 5,500 compounds. About 2,000 (36%) were called active. About 18% were inconclusive and are not listed. Rule as the data show it: active = normalized growth mostly below about 0.91 (no sharp cut-off); inconclusive = no clear call, values can overlap the other calls; inactive = mostly above about 0.92. The list shows a part of the results.

Assay: chemical genetic growth profiling, strain panel (AID 1159580);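 also: tested at 20 µM; growth read once vehicle control cultures reached saturation at 30 °C; 1 = growth at the plate median or of vehicle wells; lower values mean less growth of the strain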
Details: growth OD
[1] = S. cerevisiae deletion strains, locus YAL040C, strain CLN3, active compounds read low
[2] = S. cerevisiae deletion strains, locus YCL061C, strain MRC1 (second series), active compounds read low
[3] = S. cerevisiae deletion strains, locus YDR363W, strain ESC2, active compounds read low
[4] = S. cerevisiae deletion strains, locus YER002W, strain NOP16, active compounds read low
[5] = S. cerevisiae deletion strains, locus YGR078C, strain PAC10, active compounds read low
[6] = S. cerevisiae deletion strains, locus YJR075W, strain HOC1, active compounds read low
[7] = S. cerevisiae deletion strains, locus YMR307W, strain GAS1, active compounds read low
[8] = S. cerevisiae deletion strains, locus YNL128W, strain TEP1, active compounds read low
[9] = S. cerevisiae deletion strains, locus YNL153C, strain GIM3, active compounds read low
[10] = S. cerevisiae deletion strains, locus YNL175C, strain NOP13, active compounds read low
[11] = S. cerevisiae deletion strains, locus YNL197C, strain WHI3, active compounds read low
[12] = S. cerevisiae deletion strains, locus YNL224C, strain SQS1, active compounds read low
[13] = S. cerevisiae deletion strains, locus YOR083W, strain WHI5 (second series), active compounds read low
[14] = S. cerevisiae deletion strains, locus YPL055C, strain LGE1, active compounds read low
[15] = S. cerevisiae deletion strains, locus YPL241C, strain CIN2, active compounds read low
[16] = S. cerevisiae deletion strains, locus YMR263W, strain SAP30, active compounds read low

Measured: normalized growth

O=C(O)CNC(=O)C(CS)Cc1ccccc1 (configuration not stated)
inactive: S. cerevisiae deletion strains, locus YAL013W, strain DEP1, active compounds read low 1.01 | [1] 1.05 | [2] 1 | [3] 1.01 | [4] 0.994 | [5] 1.01 | [6] 0.996 | [7] 1 | [8] 1.02 | [9] 1.07 | [10] 1.01 | [11] 0.967 | [12] 1 | S. cerevisiae deletion strains, locus YNL322C, strain KRE1, active compounds read low 0.995 | [13] 1.04 | [14] 1.01 | [15] 1.01

CC(=O)SC1CC2=CC(=O)CC[C@]2(C)C2CC[C@@]3(C)C(CC[C@@]34CCC(=O)O4)C12 (some centres not stated)
inactive: [1] 0.996 | [2] 1 | S. cerevisiae deletion strains, locus YDR150W, strain NUM1, active compounds read low 1.01 | [3] 1 | [4] 0.982 | [5] 1.01 | S. cerevisiae deletion strains, locus YGR229C, strain SMI1, active compounds read low 1.01 | [6] 1.01 | [16] 0.99 | [7] 1.03 | [8] 0.986 | [10] 1.01 | [11] 0.999 | [12] 1 | [13] 1.01 | [15] 1.01

CC(=O)O[C@@H]1CC2C(C)(C)C(=O)[C@@H]3O[C@@H]3[C@]2(C)C2CC[C@]3(C)C(=CC(=O)O[C@H]3c3ccoc3)[C@@]21C (some centres not stated)
inactive: S. cerevisiae deletion strains, locus YBR021W, strain FUR4, active compounds read low 0.995 | S. cerevisiae deletion strains, locus YBR229C, strain ROT2, active compounds read low 0.94 | S. cerevisiae deletion strains, locus YCL029C, strain bik1, active compounds read low 0.967 | S. cerevisiae deletion strains, locus YDL035C, strain GPR1, active compounds read low 0.958 | S. cerevisiae deletion strains, locus YDL074C, strain BRE1, active compounds read low 0.989 | S. cerevisiae deletion strains, locus YDL101C, strain DUN1, active compounds read low 0.994 | S. cerevisiae deletion strains, locus YDL134C, strain PPH21, active compounds read low 0.988 | S. cerevisiae deletion strains, locus YDL185W, strain tfp1, active compounds read low 0.964 | S. cerevisiae deletion strains, locus YDL192W, strain arf1, active compounds read low 0.976 | S. cerevisiae deletion strains, locus YDR101C, strain arx1, active compounds read low 0.975 | S. cerevisiae deletion strains, locus YDR162C, strain NBP2, active compounds read low 0.98 | S. cerevisiae deletion strains, locus YDR318W, strain mcm21, active compounds read low 0.995 | S. cerevisiae deletion strains, locus YDR388W, active compounds read low 0.999 | S. cerevisiae deletion strains, locus YDR502C, strain sam2, active compounds read low 1.01 | S. cerevisiae deletion strains, locus YEL061C, strain CIN8, active compounds read low 0.979 | S. cerevisiae deletion strains, locus YER110C, active compounds read low 0.975 | S. cerevisiae deletion strains, locus YER155C, strain BEM2, active compounds read low 0.998 | S. cerevisiae deletion strains, locus YER167W, strain BCK2, active compounds read low 0.981 | S. cerevisiae deletion strains, locus YGL078C, strain dbp3, active compounds read low 1.01 | S. cerevisiae deletion strains, locus YGL086W, strain mad1, active compounds read low 0.99 | S. cerevisiae deletion strains, locus YGL248W, strain PDE1, active compounds read low 1.01 | [5] 1.01 | S. cerevisiae deletion strains, locus YGR135W, strain pre9, active compounds read low 1.07 | S. cerevisiae deletion strains, locus YGR252W, strain gcn5, active compounds read low 0.997 | S. cerevisiae deletion strains, locus YHR030C, strain SLT2, active compounds read low 0.989 | S. cerevisiae deletion strains, locus YHR079C, strain IRE1 (second series), active compounds read low 0.985 | S. cerevisiae deletion strains, locus YHR094C, strain hxt1, active compounds read low 0.981 | S. cerevisiae deletion strains, locus YHR129C, strain ARP1, active compounds read low 0.988 | S. cerevisiae deletion strains, locus YHR200W, strain rpn10, active compounds read low 0.985 | S. cerevisiae deletion strains, locus YIL066C, strain RNR3, active compounds read low 0.948 | S. cerevisiae deletion strains, locus YIL073C, strain SPO22, active compounds read low 0.956 | S. cerevisiae deletion strains, locus YIL125W, strain kgd1, active compounds read low 0.987 | S. cerevisiae deletion strains, locus YIR030C, strain dcg1, active compounds read low 0.99 | S. cerevisiae deletion strains, locus YJL095W, strain BCK1, active compounds read low 1.04 | S. cerevisiae deletion strains, locus YJL134W, strain LCB3, active compounds read low 0.982 | S. cerevisiae deletion strains, locus YJL168C, strain set2, active compounds read low 0.996 | S. cerevisiae deletion strains, locus YJL187C, strain SWE1 (second series), active compounds read low 1.01 | S. cerevisiae deletion strains, locus YJR043C, strain POL32, active compounds read low 0.96 | [6] 1 | S. cerevisiae deletion strains, locus YKL009W, strain mrt4, active compounds read low 0.976 | S. cerevisiae deletion strains, locus YKL068W, active compounds read low 0.986 | S. cerevisiae deletion strains, locus YKL085W, strain MDH1 (second series), active compounds read low 0.996 | S. cerevisiae deletion strains, locus YKL085W, strain MDH1, active compounds read low 0.996 | S. cerevisiae deletion strains, locus YKR001C, strain vps1, active compounds read low 0.971 | S. cerevisiae deletion strains, locus YLR039C, strain RIC1, active compounds read low 0.99 | S. cerevisiae deletion strains, locus YLR058C, strain SHM2, active compounds read low 0.974 | S. cerevisiae deletion strains, locus YLR102C, strain apc9, active compounds read low 0.981 | S. cerevisiae deletion strains, locus YLR262C, strain YPT6, active compounds read low 0.963 | S. cerevisiae deletion strains, locus YLR268W, strain sec22, active compounds read low 0.948 | S. cerevisiae deletion strains, locus YLR330W, strain CHS5, active compounds read low 0.988 | S. cerevisiae deletion strains, locus YLR371W, strain rom2, active compounds read low 0.979 | S. cerevisiae deletion strains, locus YLR418C, strain cdc73, active compounds read low 0.993 | S. cerevisiae deletion strains, locus YML016C, strain PPZ1, active compounds read low 0.972 | S. cerevisiae deletion strains, locus YML032C, strain rad52, active compounds read low 0.962 | S. cerevisiae deletion strains, locus YML124C, strain tub3, active compounds read low 0.991 | S. cerevisiae deletion strains, locus YMR078C, strain ctf18, active compounds read low 0.993 | S. cerevisiae deletion strains, locus YMR223W, strain ubp8, active compounds read low 1 | [16] 1.01 | [7] 0.999 | S. cerevisiae deletion strains, locus YNL067W, strain RPL9B, active compounds read low 1.03 | [8] 0.948 | [9] 1.02 | S. cerevisiae deletion strains, locus YNL233W, strain BNI4, active compounds read low 1.03 | S. cerevisiae deletion strains, locus YNL250W, strain rad50, active compounds read low 1.01 | S. cerevisiae deletion strains, locus YNL271C, strain bni1, active compounds read low 0.999 | S. cerevisiae deletion strains, locus YNL298W, strain CLA4, active compounds read low 0.995 | S. cerevisiae deletion strains, locus YNL307C, strain MCK1, active compounds read low 0.987 | S. cerevisiae deletion strains, locus YNR052C, strain pop2, active compounds read low 1.04 | S. cerevisiae deletion strains, locus YOL012C, strain htz1 0.875 | S. cerevisiae deletion strains, locus YOL147C, strain pex11, active compounds read low 0.993 | S. cerevisiae deletion strains, locus YOR061W, strain CKA2, active compounds read low 0.936 | S. cerevisiae deletion strains, locus YOR069W, strain VPS5, active compounds read low 0.995 | S. cerevisiae deletion strains, locus YOR136W, strain idh2, active compounds read low 0.99 | S. cerevisiae deletion strains, locus YOR144C, strain elg1, active compounds read low 0.988 | S. cerevisiae deletion strains, locus YOR184W, strain ser1, active compounds read low 0.963 | S. cerevisiae deletion strains, locus YOR316C, strain cot1, active compounds read low 0.986 | S. cerevisiae deletion strains, locus YPR119W, strain clb2, active compounds read low 0.993 | S. cerevisiae deletion strains, locus YPR141C, strain kar3, active compounds read low 0.989 | S. cerevisiae deletion strains, locus YPR163C, strain tif3, active compounds read low 0.982 | S. cerevisiae deletion strains, locus YPR167C, strain met16, active compounds read low 0.999 | S. cerevisiae deletion strains, strain wtn01, active compounds read low 0.96 | S. cerevisiae strains, strain wild type, active compounds read low 0.973

CC(=O)[C@H]1CC[C@H]2[C@@H]3CC[C@H]4C[C@H](O)CC[C@]4(C)[C@H]3C(=O)C[C@]12C
inactive: [1] 0.999 | [2] 0.995 | [3] 0.983 | [4] 0.993 | [5] 0.994 | [16] 1 | [7] 0.981 | [10] 0.974 | [11] 0.994 | [12] 1.01 | [13] 0.997 | [14] 0.947
